Experimental findings from the supplement of paper PMC6555819 are described below.

The assay deals with VDR:RXRa (NR concentration 270 nM, RXRa partner concentration 90 nM). Put plainly: PBM binding z-score (relative to random genomic background probes); higher = stronger binding; sequences stand for … in GC…GCGATTGACAGCGTAGAATGAAGG
The method, then:
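Protein-binding microarray (Agilent 4x180K custom design, double-stranded 60-nt probes: 5' GC cap, 34-nt variable region, 24-nt constant primer region; full probe sequence given). Purified or IVT nuclear receptor:RXRα heterodimers (3:1 NR:RXRα, mostly 270:90 nM) or homodimers were incubated for 1 h in PBS with 2% milk and no ligand, then detected with Alexa488 antibodies. Fluorescence from o1-orientation probes (~5 replicates averaged) was converted to z-scores against 500 random hg19 background probes. Variable regions are seed direct-repeat (DR0–DR5) sites, all their single-nucleotide variants and half-site ablations.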
On to TCAGACAGTTGAAGGTAACTCAGGTACGCAGTCG, for which the PBM binding z-score worked out at 1.03. Then CCGACCGGGGCAAGGTTACCATAACGCACAGCCA, with 0.334. Then AATACAGAGTCATCGTAGGCCAGAGTACGCACAG, with -0.242; and GCTATCAGGCCATTTGGGTCACTCAATGACGGGC, with 1.38; and TCATATAGGTAAAAGGAGAAAGTCGGTGTGGTAA, with 0.929. In turn, CATACTGGGCCAAAGGTCATTGATTCCAATGCTC yielded a PBM binding z-score of 5.1. With ATCTCTAGGTAAAGTTCAGTGATAGATCGATAGA the figure was 1.47. Then TAGCCTAGGTCAGATCGGGCCAGTTTACGCTATA, with 0.663; and CTTAGCAGGCCAGGGTCACTCAAGCATTTCGCTT, with 2.67; and AGTCTAAGTTCAGGACGAGGTAACGTAAAGCACG, with 2.58. Then TTACCAAGGTGAGTTGAGGTCGTTGATCCAACTC, with 4.05. As for TCTAGCAGGCCAGAGGGTCCCTCAAGAGGTACGG, the PBM binding z-score is -0.431. With AGAATGAGGTTATTAAAATCAGGGAATTGCGGTC, the PBM binding z-score came out at 0.984.

Sequence TAGCCTAGGTCATGCGGGCAAGTATAGTGTCGGC gave a PBM binding z-score of 2.21. GCAGACAGGTGAAACGCAGGTAACACAGGGTGGC displayed a PBM binding z-score of -0.439. The sequence CCGACTGGGGCCGAAAGGTTACCATACCATCCGG returned a PBM binding z-score of 0.789. In turn, ACTATTCGTTGACTTAGGGCAACCGATACGACGC returned a PBM binding z-score of 0.325. Then TCTTTTAGTTGATTAGGGCAACCGAAACAGCGGA, with 0.986; and CCCAGCAGGCCAGGGTCACTCAAGCATTTCGCTT, with 2.42; and ATACCAAGGTGTTCGTGAGGTCGTTGATACTAAC, with 2.81. With AATACAGGGTCACTAGGCCACAGTAGGTACGAAT the figure was 4.27; with TCATATTGGTAAAGGTGAAAGTCGAACGATATGA, 0.612; with ACTTACGGGTCCACGAGGTTATAGCACGCGTATA, 3.52. As to TCTTGTAGATCAAGGAGGTTAAGAAAGCCTGAGT, the PBM binding z-score turned out to be 1.26. Then AAAATGAGGTTACCAAAGATCAGGGAAACGCTTG, with 1.94; and CCGACTGGGGCAAAGGTTAGCATACTCAGTACGA, with 0.691; and TCTTGTCGATCAATAGAGGTTAAGAAAGTGCGCT, with 1.86. On to TCTATTAGTTGATGGGCAACCGACGAGTCCGTTT, for which the PBM binding z-score came to 0.542. Sequence CCTACTGGGCCATTCAGAGGTCATAGATCATATG returned a PBM binding z-score of 3.64. With AGAATGTGGTTATACGTAGATCAGGGAAGAAAGT the figure was 0.0519; with ATCTCTAGATAACCAAGTTCAGTGAATGCCGAAC, 1.16; with CGAACTAGGGCATCCAGGACAGTGAATACATTGA, 0.492. Consider CCGACTGGGGCAGAAAGGTTACCATCCCATCCGG, for which the PBM binding z-score is 0.789.

As for ATCTCTAGGTAAGACTCAATTCAGTGAAGAACGC, the PBM binding z-score worked out at 0.199. GTATCAAGGTGAATAGGTCGTTGATGAGTAGGCG returned a PBM binding z-score of 1.1. CAAACTAGGTCAAGAGGTAAAAGTCCGCTTCCCG: the PBM binding z-score came to 2.17. As to ATCTCTAGCTAACAAGTTCAGTGAAAGAGAGGAC, the PBM binding z-score was determined as 1.64. CCTACTGGGCCACGAATGGTCATTGATTCAGTGA had a PBM binding z-score of -0.558. CAAACTAGGTCAAGGTAAAAGTCGGTTTGTGCCA returned a PBM binding z-score of 1.79.

For the sequence CCTAGTTGGTCAGGAGGGCACACACCGGATATGA, the PBM binding z-score was 0.458.
